C diff growth: C. difficile growth inhibitors, primary screen, HTS. Clostridium difficile clinical isolate growth, OD600, 24 h; hits give low values. growth activity, negative = inhibition, % at 16 µg/mL (by protocol). 86,000 tested, 0.25% active. AID 1259249, 2017;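 active = mean growth activity at or below -80% and every replicate also at or below -80%; inconclusive = mean at or below -80% but some replicate above -80%; inactive = mean growth activity above -80%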
T cruzi growth-1: T. cruzi intracellular proliferation inhibitors, primary screen, cell-based, beta-gal Tulahuen parasites, NIH3T3 host, luminescence | T. cruzi beta-gal in NIH3T3, GalScreen luminescence, 90 h | inhibition, % at 8.34 µM | AID 624255, 2012 | 77,000 tested, 5.9% active;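 active = mean inhibition above about 93%, with at least 55% of replicates each passing it, limit read from the data, passing the limit was not always enough; inconclusive = only one of those two conditions holds; inactive = neither condition holds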
Pf Dd2 inh: P. falciparum Dd2 growth inhibitors, primary screen, SYBR Green fluorescence, single dose replicates. 72 h; hits give low values. 94,000 tested, 2.3% active. activity change, % at 10 µM; in the data active = activity change below about -80%; inconclusive = no clear call, values can overlap the other calls
T cruzi growth-2: T. cruzi intracellular proliferation inhibitors, confirmation, cell-based, NIH3T3 host, beta-gal parasite, luminescence, cherry-pick; shares compounds with T cruzi growth-1; T. cruzi beta-gal in NIH3T3, GalScreen luminescence, 90 h; inhibition, % at 8.35 µM; 5,600 tested, 72% active;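 active = mean replicate inhibition above about 95% and at least 55% of replicates individually reaching it, limit read from the data; inconclusive = only one of the two criteria is met; inactive = neither criterion is met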
T cruzi growth-3: inhibitors of intracellular T. cruzi replication, confirmation, NIH3T3 host cells, beta-gal parasites, cherry-pick, set 2 | T. cruzi beta-gal in NIH3T3, GalScreen luminescence, 90 h | 5,600 tested, 21% active | shares compounds with T cruzi growth-1 | AID 651740, 2012 | inhibition, % at 2.09 µM;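 active = mean inhibition above about 95%, with at least 55% of replicates also reaching it, limit read from the data; inconclusive = meets just one of the two conditions; inactive = meets neither condition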
3T3 cytotox: cytotoxicity in mouse NIH/3T3 fibroblasts, confirmation, cytotoxicity control for T. cruzi proliferation inhibitor project, cell-based, cherry-pick, single point; shares compounds with T cruzi growth-1; NIH/3T3 viability, CellTiter-Glo ATP luminescence, 90 h; cytotoxicity (signal decrease), % at 8.35 µM; 5,600 tested, 14% active;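 active = mean signal decrease across replicates above about 35% based on untreated-well scatter, with enough replicates individually passing, limit read from the data; inconclusive = no rule stated though some were filed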
NIH3T3 tox 2: NIH/3T3 fibroblast cytotoxicity, confirmation, cytotoxicity control, cell-based, cherry-pick, single point, set 2 | 5,600 tested, 56% active | shares compounds with T cruzi growth-1 | NIH/3T3 viability, CellTiter-Glo ATP luminescence, 90 h | AID 651744, 2012 | inhibition, % at 24.9 µM;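 active = mean loss of cell viability signal at or above a set limit, and enough replicates individually reaching it; inconclusive = meets only the mean limit or only the replicate share; inactive = meets neither condition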
A number is an active result. Most compounds without a hit are left out; they make up all but 6.8% or so of the library.

For Cc1ccc(S(=O)(=O)N(C)C[C@H]2OCCCC[C@H](C)Oc3ccc(NS(=O)(=O)c4cccs4)cc3C(=O)N([C@H](C)CO)C[C@H]2C)cc1 the results were T cruzi growth-1 108.6, Pf Dd2 inh inactive, T cruzi growth-2 103.3, T cruzi growth-3 inactive, 3T3 cytotox inactive and NIH3T3 tox 2 inactive.
`O=C(C[C@@H]1CC[C@H](NS(=O)(=O)c2ccccc2)[C@@H](CO)O1)NCc1ccncn1` gave C diff growth inactive, T cruzi growth-1 inactive and Pf Dd2 inh inactive.
For C[C@H](CO)N1C[C@H](C)[C@H](CN(C)S(=O)(=O)c2ccc(F)cc2)OCCCC[C@H](C)Oc2ccc(N(C)C)cc2C1=O the results were C diff growth inactive, T cruzi growth-1 inconclusive, Pf Dd2 inh inactive, T cruzi growth-2 95.9, T cruzi growth-3 inactive, 3T3 cytotox inactive and NIH3T3 tox 2 inactive.
`OC[C@H]1Nc2ccc(C#Cc3ccccc3)cc2[C@@H]2[C@H]1CCN2Cc1nccs1` gave C diff growth inactive, T cruzi growth-1 98, Pf Dd2 inh inactive, T cruzi growth-2 97, T cruzi growth-3 101, 3T3 cytotox inactive and NIH3T3 tox 2 104.
C[C@H]1CN([C@@H](C)CO)C(=O)c2cc(C#CCc3ccccc3)cnc2O[C@@H]1CN(C)C(=O)C1CCCCC1 was read as C diff growth inactive, T cruzi growth-1 inconclusive, Pf Dd2 inh -83, T cruzi growth-2 96, T cruzi growth-3 inactive, 3T3 cytotox inactive and NIH3T3 tox 2 97.
`CC(C)CC#Cc1cnc2c(c1)C(=O)N([C@@H](C)CO)C[C@@H](C)[C@@H](CN(C)Cc1ccccc1F)O2` gave C diff growth inactive, T cruzi growth-1 inconclusive, Pf Dd2 inh inactive, T cruzi growth-2 106.7, T cruzi growth-3 inactive, 3T3 cytotox inconclusive and NIH3T3 tox 2 31.5.
Screening C[C@@H]1CN([C@@H](C)CO)C(=O)c2cc(NC(=O)C3CCCCC3)ccc2O[C@@H](C)CCCCO[C@@H]1CN(C)C(=O)Nc1ccc(F)cc1 returned C diff growth inactive, T cruzi growth-1 inactive and Pf Dd2 inh inactive.
Screening C/C=C/c1ccc2c(c1)O[C@H](CN(C)S(=O)(=O)c1ccccc1OC)[C@@H](C)CN([C@H](C)CO)S2(=O)=O returned C diff growth inactive, T cruzi growth-1 116.5, Pf Dd2 inh inactive, T cruzi growth-2 106.2, T cruzi growth-3 inactive, 3T3 cytotox 39.1 and NIH3T3 tox 2 inconclusive.
CCCNC(=O)[C@H]1[C@H](CO)[C@H]2Cn3c(ccc(-c4ccccc4)c3=O)[C@H]2N1C(=O)C1CC1 was read as C diff growth inactive and Pf Dd2 inh inactive.
`C[C@@H]1CN([C@@H](C)CO)C(=O)c2cc(C#CCN(C)C)cnc2O[C@@H]1CN(C)Cc1cccc(F)c1` gave C diff growth inactive, T cruzi growth-1 inactive and Pf Dd2 inh inactive.
`CC(C)CC#Cc1cnc2c(c1)C(=O)N([C@@H](C)CO)C[C@H](C)[C@@H](CN(C)S(C)(=O)=O)O2` gave C diff growth inactive, T cruzi growth-1 inactive and Pf Dd2 inh inactive.
For N#C[C@@H]1[C@H](c2ccc(C3=CCCCC3)cc2)[C@H](CO)N1S(=O)(=O)c1ccccc1 the results were C diff growth inactive, T cruzi growth-1 inactive and Pf Dd2 inh inactive.
Cc1ccc(S(=O)(=O)Nc2ccc3c(c2)C(=O)N([C@@H](C)CO)C[C@@H](C)[C@@H](CN(C)Cc2ccncc2)OCCCC[C@@H](C)O3)cc1 was read as T cruzi growth-1 inactive and Pf Dd2 inh inactive.
For CNC[C@@H]1Oc2cc(C#Cc3ccncc3)ccc2S(=O)(=O)N([C@@H](C)CO)C[C@H]1C the results were Pf Dd2 inh inactive.
Screening C[C@H](CO)N1C[C@H](C)[C@H](CN(C)Cc2ccc(C(=O)Nc3ccccc3N)cc2)Oc2ccc(NS(=O)(=O)c3cccs3)cc2C1=O returned T cruzi growth-1 115.0, Pf Dd2 inh -85.0, T cruzi growth-2 103.6, T cruzi growth-3 inactive, 3T3 cytotox inactive and NIH3T3 tox 2 48.5.
For C[C@H](CO)N1C[C@H](C)[C@@H](CN(C)C(=O)c2ccc3c(c2)OCO3)Oc2ncc(/C=C/c3ccccc3)cc2C1=O the results were C diff growth inactive and Pf Dd2 inh inactive.
For COc1cccc(-c2ccc3c(c2)[C@@H]2[C@@H](CCN2C(=O)Cc2ccncc2)[C@@H](CO)N3)c1 the results were C diff growth inactive, T cruzi growth-1 inconclusive, Pf Dd2 inh inactive, T cruzi growth-2 101, T cruzi growth-3 inactive, 3T3 cytotox inactive and NIH3T3 tox 2 inactive.
`C[C@@H]1CN([C@H](C)CO)C(=O)c2cc(NC(=O)C3CCCCC3)ccc2O[C@@H](C)CCCCO[C@H]1CN(C)C(=O)Nc1cccc2ccccc12` gave C diff growth inactive, T cruzi growth-1 inactive and Pf Dd2 inh inconclusive.
COc1ccc(S(=O)(=O)N(C)C[C@@H]2OCCCC[C@H](C)Oc3ccc(NC(=O)NC4CCCCC4)cc3C(=O)N([C@H](C)CO)C[C@@H]2C)cc1 was read as C diff growth inactive, T cruzi growth-1 inactive and Pf Dd2 inh inactive.
`O=C(C[C@H]1CC[C@@H](NS(=O)(=O)c2ccc(F)cc2)[C@H](CO)O1)NCCN1CCCCC1` gave C diff growth inactive, T cruzi growth-1 inactive and Pf Dd2 inh inactive.
`COc1ccccc1-c1ccc2c(c1)O[C@H](CN(C)Cc1ccc3c(c1)OCO3)[C@H](C)CN([C@@H](C)CO)S2(=O)=O` gave C diff growth inactive and Pf Dd2 inh inactive.
COc1ccc(S(=O)(=O)N2CC[C@@H]3[C@@H](CO)N(C)c4ccc(-c5ccccc5F)cc4[C@@H]32)cc1 was read as C diff growth inactive, T cruzi growth-1 inactive and Pf Dd2 inh inactive.
`CN(C)C(=O)c1ccc(-c2ccc([C@H]3[C@@H](CO)N4CCCCN(S(C)(=O)=O)C[C@@H]34)cc2)cc1` gave C diff growth inactive, T cruzi growth-1 98, Pf Dd2 inh inactive, T cruzi growth-2 inactive, T cruzi growth-3 inactive, 3T3 cytotox inactive and NIH3T3 tox 2 inactive.
C[C@H](CO)N1C[C@H](C)[C@H](CN(C)C(=O)NC2CCCCC2)Oc2ccc(NS(=O)(=O)c3ccccc3)cc2C1=O was read as C diff growth inactive, T cruzi growth-1 inactive and Pf Dd2 inh inactive.

Source: PubChem
